Bioassay records: PubChem BioAssay, National Center for Advancing Translational Sciences (NCATS)
Most compounds without a hit are left out; they make up all but 10% or so of the library.
NS1 inh: influenza NS1 inhibition; 0.4% of 270,000 active; Potency, µM (series often up to 46.1 µM), for the others: top-dose activity, positive = more growth; also: potency is read from the fitted curve at half-maximal effect; actives are rising curves; nearly all actives have a fitted effect of over 50% in size
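Compounds were scored for reversing the slow growth caused by influenza A NS1 in S. cerevisiae, measured by optical density at 600 nm. Assay medium contained 2% galactose at pH 6.0; NS1-free yeast of the same strain were the positive control.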
Pf growth 96h: P. falciparum growth inhibition at 96 hour, primary screen for plastid delayed-death inhibitors | 6.9% of 320,000 active | P. falciparum luciferase reporter growth, 96 h | AID 504834 | Potency, µM (doses to about 28.7 µM), for the others: top-dose activity change, negative = inhibition, usual class: inhibitors; active = well fitted inhibition curve with a large enough effect; inconclusive = small, poorly fitted or top-dose-only effect, or another doubt; inactive = no such curve, though single readings can be large or run the other way; also: potency is read from the fitted curve at half-maximal effect; % is scaled to controls: 0 for no effect and ±100 for the full control effect
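Infected RBCs, 2% Hct / 0.05% parasitemia final; luciferase-reporter P. falciparum; cpd 96 h, 37 C, 5% CO2; luciferase detection reagent; luminescence.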
Pf growth 48h: P. falciparum growth inhibition at 48 hours (one generation) | P. falciparum luciferase growth in erythrocytes, 48 h | 5.9% of 310,000 active | AID 504832 | Potency, µM (doses to about 28.7 µM), inactives show at the highest dose activity change, negative = inhibition, actives largely listed as inhibitors; active = well fitted inhibition curve with a large enough effect; inconclusive = small, poorly fitted or top-dose-only effect, or another doubt; inactive = no such curve, though single readings can be large or run the other way; also: potency is read from the fitted curve at half-maximal effect; % is scaled to controls: 0 for no effect and ±100 for the full control effect
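Luminescence readout; reporter = integrated firefly luciferase in P. falciparum. RBC culture at 2% hematocrit, 0.1% parasitemia final, 37 C/5% CO2; decreased signal taken as growth inhibition.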
SARS PLpro yeast: SARS-CoV PLP inhibition in yeast. S. cerevisiae expressing SARS-CoV PLpro, growth rescue. Potency, µM (top dose mostly 32.9 µM), for the others: top-dose activity, positive = growth rescue, usual class: activators. 0.19% of 330,000 active. AID 485353; also: potency is read from the fitted curve at half-maximal effect; 0% is about no effect; nearly all actives have a fitted effect of over 55% in size
NS1 inh valid: validation of influenza NS1 protein function inhibitors. shares compounds with NS1 inh. AID 492980. influenza NS1 function cell assay, 15-point titration. activity change, negative = inhibition, % at 32.9 µM. 1,400 tested, under 10 active; also: 0% is about no effect
Starred values were filed as active, the others as inactive; i = inactive; ? = inconclusive; nt = no result given; [ ] = remark or other dose. Unless noted, calls follow the shape of the full dose curve.

SMILES	NS1 inh	Pf growth 96h	Pf growth 48h	SARS PLpro yeast	NS1 inh valid
CC(=O)NC(CC(=O)NNC(=O)COc1c(C)cccc1C)c1ccccc1 (configuration not stated)	nt	nt	nt	2.5%	nt
CCCCn1c(C)cc2cc(O)ccc21	10µM*	17.6%	?	-8.6%	?
NC(=O)[C@@H]1CC2(CC(c3cccc(NC(=O)CC(c4ccccc4)c4ccccc4)c3)=NO2)CN1C(=O)c1ccc(Cl)cc1 (some centres not stated)	3.98µM*	?	?	1.0%	-0.1
Nc1ccc(S(N)(=O)=O)cc1N	4.47µM*	220.7%	137.3%	2.6%	18.9
Cc1cc2nc(-c3ccc(SCC(=O)Nc4ccc5c(c4)OCCO5)nc3)[nH]c2cc1C	1.26µM*	2.94µM*	?	-8.3%	-1.3
COc1ccc(S(=O)(=O)N2CCCC(C(=O)NCCN3CCOCC3)C2)cc1C (configuration not stated)	20.3%	-15.9%	?	-0.9%	nt
CCC(C(=O)N1CCC(N2CCCCC2)CC1)n1nc(C)c2sc3ccccc3c2c1=O (configuration not stated)	1.9%	29.0%	?	-0.9%	nt
O=C1c2cccnc2C(=O)N1Cc1ccccc1	-8.1%	-39.2%	-7.8%	-0.9%	nt
CCCCCCc1nc2ccccc2c(=O)n1NC(=O)c1c(O)c2c(n(CC(C)C)c1=O)CCCC2	0.398µM*	?	9.1%	8.0%	-15.4
Cc1ccc(NC(=O)c2cc(NC(=O)C3CC=CCC3C(=O)O)ccc2N2CCOCC2)cc1 (configuration not stated)	7.94µM*	11.0%	-2.2%	-0.9%	22.6
CC1(C)Cc2c(c(N3CCCC3)nc3sc4c(N5CCNCC5)ncnc4c23)CO1	3.7%	?	?	0.0%	nt
Nc1ccc(S(N)(=O)=O)cc1	nt	?	-11.4%	nt	nt
Cc1cc(C)n2nc(SCC(=O)Nc3c(C)n(C)n(-c4ccccc4)c3=O)nc2n1	5.01µM*	?	10.1%	3.4%	7.7
Cc1cccc(NC(=O)CSCc2cc(=O)n3nc(C4CC4)sc3n2)c1	-0.1%	?	-2.3%	1.1%	nt
COc1cccc(CN(C(=O)Cc2c[nH]c3ccccc23)C(C(=O)NC2CCCCC2)c2cccs2)c1 (configuration not stated)	7.08µM*	11.7µM*	9.28µM*	-4.0%	-8.5
CCN1CCN(C(=O)c2ccc3c(c2)N(Cc2ccccc2)C(=O)c2ccccc2S3=O)CC1 (configuration not stated)	2.2%	?	?	-6.0%	nt
COc1ccc(NC(=O)COc2cccc3c2CCN(C)C3=O)c(OC)c1	3.1%	?	?	3.5%	nt
COc1cc(C(C(=O)NC2CCCCC2)N(C(=O)Cc2c[nH]c3ccccc23)c2ccc(C)cc2)cc(OC)c1OC (configuration not stated)	11.2µM*	-16.3%	0.0%	-6.1%	14.4
O=C(N/N=C/c1cccc([N+](=O)[O-])c1)c1cc(-c2ccc3c4c(cccc24)CC3)n[nH]1	?	?	-0.4%	-5.2%	-20.6
CCOC(=O)C1CCN(C(=O)C2CCCN(c3ncnc4c3nc3n4CCCCC3)C2)CC1 (configuration not stated)	-15.3%	?	?	-1.3%	nt
O=C(NCCc1ccccc1)C1CCC(CNS(=O)(=O)c2cccc3cccnc23)CC1 (configuration not stated)	-4.0%	-19.1%	?	-0.3%	nt
S=c1nc[nH]c2c1ncn2Cc1ccco1	0.0%	nt	nt	nt	nt
CCOC(=O)CC1(NC(=O)c2cc(COc3cccc(OC)c3)on2)CCCCC1	-9.1%	8.4%	?	2.6%	nt
Cc1ccc(S(=O)(=O)NCC(=O)OCC(=O)N2CC(=O)Nc3ccccc32)cc1	nt	nt	nt	6.7%	nt
C[C@]12Cc3cn4c(nc3C=C1CCC1C2CC[C@@]2(C)[C@H]1CC[C@@]2(O)C#N)nc1ccccc14 (some centres not stated)	39.8µM*	nt	nt	nt	?
SMILES	NS1 inh	Pf growth 96h	Pf growth 48h	SARS PLpro yeast	NS1 inh valid
N=c1c2c(n(Cc3ccc(F)cc3)c3c1CCC3)CCC2	1µM*	-7.7%	0.117µM*	-0.7%	-29.3
CCCCCCC(=O)Nc1nc(C)c(-c2csc(Nc3cc(Cl)ccc3C)n2)s1	?	?	?	-4.1%	nt
NC(N)=NNC(=O)C(=O)O	12.8%	nt	nt	nt	nt
CCc1nc2ccccc2c(=O)n1NC(=O)c1c(O)c2ccccc2[nH]c1=O	1.58µM*	34.4%	?	5.9%	-19.5
COc1ccc(-c2nn(-c3ccccc3)cc2/C=C2/SC(=S)N(CCC(=O)O)C2=O)c(C)c1	11.2µM*	5.86µM*	-1.6%	-5.4%	?
O=C(CNC(=O)COc1ccccc1)NCCN1CCOCC1	nt	10.3%	9.9%	1.3%[6.58 µM]	nt
C[C@H](NC(=O)c1nc[nH]c1C(=O)N[C@@H](Cc1ccccc1)C(=O)OC(C)(C)C)C(=O)OCc1ccccc1	11.2µM*	93.9%	52.8%	0.9%	8.8
O=C(NCCc1ccccc1)C1CCCN1S(=O)(=O)c1cccc2nsnc12 (configuration not stated)	-5.6%	14.7%	-13.2%	-3.2%	nt
CC(C)(C)C(=O)/C=c1\[nH]c(=O)/c(=C\c2ccc(C#N)cc2)s1	-3.9%	-104.2%	nt	-1.0%	nt
COc1cc(OC)cc(OC(=O)C2CCN(S(=O)(=O)c3ccc(OC)c(OC)c3)CC2)c1	nt	58.2%	2.3%	nt	nt
Cc1nn(Cc2ccccc2Cl)c(Cl)c1C(=O)OCC(=O)NC(=O)NC1CCCCC1	22.4µM*	-5.9%	7.1%	-3.3%	-29.1
COc1cccc(CN(C(=O)CN2C(=O)c3ccccc3S2(=O)=O)C(C(=O)NCC2CCCO2)c2ccco2)c1 (configuration not stated)	?	4.8%	2.1%	13.1%	-27.1
CC(C)C[C@H](NC(=O)c1nc[nH]c1C(=O)NCC(=O)OC(C)(C)C)C(=O)OCc1ccccc1	-5.5%	-98.3%	?	0.9%	nt
NC(=O)c1ccc[n+](CCC[n+]2cccc(C(N)=O)c2)c1	nt	11.0%	23.6%	-0.3%	nt
Cc1cc2cc(CNC(=O)c3cccc([N+](=O)[O-])c3)ccc2[nH]1	14.1µM*	-17.4%	-5.8%	0.7%	0.5
Cc1ccc(C(=O)N/C(=C/c2ccco2)C(=O)N2CCCCCC2)cc1	?	?	-5.3%	1.2%	-4.0
CCOC(=O)c1cnc2c(OC)cccc2c1N1CC(C)CC(C)C1 (configuration not stated)	-5.6%	?	0.0%	0.3%	nt
CCC1CCCCN1C(=O)c1ccc(OC2CCN(Cc3ccccn3)CC2)cc1 (configuration not stated)	2.4%	-12.6%	-24.0%	-0.6%	nt
CC(=O)N=c1n(C)c2ccccc2n1CCOc1ccccc1	?	?	-1.2%	22.8%	-6.1
Cc1ccc(S(=O)(=O)c2cc3c(=O)n4ccccc4nc3n(CC3CCCO3)c2=N)cc1C (configuration not stated)	8.91µM*	-20.3%	3.1%	-5.4%	?
CC(C)(C)N1C(=O)c2ccc(C(=O)Nc3ccc(-c4nc5ccccc5[nH]4)cc3)cc2C1=O	?	i	0.522µM*	8.9%	1.3
CN(CC(=O)Nc1ccccc1Cl)CC(=O)Nc1ccccc1[N+](=O)[O-]	nt	4.9%	-16.9%	0.3%	nt
O=C(/C(=N/N=C/c1ccc(O)c(O)c1O)c1ccccc1)c1ccccc1	3.16µM*	?	10.4µM*	-100.0%	?
Cc1ccc2c(C)nc(/N=C(\N)NC(=O)N3c4ccccc4Sc4ccccc43)nc2c1	?	-102.9%	13.1µM*	-22.6%	1.7
CN(CC(=O)Nc1ccccc1Br)C(=O)COc1ccc2ccccc2c1	nt	10.8%	1.4%	0.3%	nt
